In PubChem BioAssay (NCI):
This is part of a sample that, as a whole, favours compounds with a hit. Of some 83,000 tested, about 20% had one in any assay.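 Activity criterion: percent growth below 10, measured after cells in 96-well plates were exposed to a single compound concentration for 48 hours.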 Activity calls are given as the source filed them.

test system: MDA-MB-468 breast; assay: NCI-60 one-dose screen, 48 h (100 = growth as untreated, 0 = no growth, -100 = all killed); conditions: 10 µM unless noted

Row | Compound | growth
1 | COc1ccc(/C=C2\COc3ccc(O)c(O)c3C2=O)cc1OC | -22.8% (active)
2 | Cn1cc2c(=O)nc3c(-c4nc5ccccc5[nH]4)n[nH]n3c2n1 | 83.3% (inactive)
3 | C#CCOc1ccccc1C(OC(=O)c1ccccc1)C(=O)NC(C)(C)C(C)(C)C (stereo not given) | 80.5% (inactive)
4 | CC(=O)C1CC(C)CCC1C(C)C (stereo not given) | -8.03% (active)
5 | COc1ccc(C2=NN(C(N)=S)C(c3ccc4c(c3)OCO4)C2)cc1 (stereo not given) | -0.33% (active)
6 | CCO/C=N/C1=C(C#N)C(c2ccc(Cl)cc2)c2c(c3ccc(C)cc3[nH]c2=O)O1 (stereo not given) | 96.8% (inactive)
7 | COc1cc2c(c(OC)c1OC)CCc1cnoc1-2 | 83.8% (inactive)
8 | Nc1ccc2cc(Br)c3ccccc3c2c1 | 4.15% (active)
9 | Cc1nc2oc3ccccc3c(=O)c2cc1C(=O)NCc1ccccc1 | 89.2% (inactive)
10 | Nc1[nH]c(=S)nc2oc(-c3ccccc3)c(-c3ccccc3)c12 | 98.8% (inactive)
11 | CN(C)c1ccc(-c2c(C#N)c(N)n3nc(N)c(C#N)c3c2C#N)cc1 | 81.3% (inactive)
12 | CC(CSc1n[nH]c(=S)s1)c1ccccc1 (stereo not given) | 114% (inactive)
13 | C#CCOC(=O)C(N)CSSCC(N)C(=O)O (stereo not given) | 109% (inactive)
14 | C=CC(=O)N[C@@H](/C=C/C(=O)OCC)Cc1ccc(-c2cc(Cl)cc(Cl)c2)cc1 | 1.83% (active)
15 | Nc1ncnc2c1C(c1ccc([N+](=O)[O-])cc1)c1sc3c(F)cccc3c1O2 (stereo not given) | -15% (active)
16 | O=C(O)/C=C/C(=O)Nc1cccc(Cn2nnc3cc(Cl)c(Cl)cc32)c1 | 94.2% (inactive)
17 | CCCCCCCC12Cc3ccccc3C1=Nc1c(c3ccccc3n1C)C2=O (stereo not given) | 97.3% (inactive)
18 | CC1=C[S+](c2ccccc2)c2cccc3cc4ccccc4c1c23 (stereo not given) | -70% (active)
19 | CCN1CCN(CC(=O)N2c3cccc4cccc(c34)N(C(=O)CN3CCN(CC)CC3)C2c2cn(-c3ccccc3)nc2-c2cccc([N+](=O)[O-])c2)CC1 | -47.8% (active)
20 | Cc1cc(NC(=O)NC(=O)c2ccccc2N(C)C)ccc1Oc1ncc(Br)cn1 | -2.54% (active)

Row | Compound | growth
21 | Cn1c(Nc2ccc(C(F)(F)F)cc2)nc2cc(Oc3ccnc(-c4ncc(C(F)(F)F)[nH]4)c3)ccc21 | 32.4% (inactive)
22 | N#CC(=C1C=CC(=NO)C=C1)c1ccccc1 | 13.8% (inactive)
23 | CCC(C)(C)c1ccc(OCCCCCCN2CCNCC2)cc1 | -9.22% (active)
24 | Cc1ccc2c(n1)C(=O)C(Cl)=C(Nc1cc(C(F)(F)F)cc(C(F)(F)F)c1)C2=O | 32.5% (inactive)
25 | Cc1c(C(N)=O)sc2nc(C)n(/N=c3\scc(-c4ccccc4)n3Cc3ccccc3)c(=O)c12 | 79.9% (inactive)
26 | O=C(c1ccccc1)c1c(/C=C/c2ccccc2)nc2ccccc2c1/C=C/c1ccc(Br)cc1 | 94.3% (inactive)
27 | COc1cc2cc(Oc3ccc(NC(=O)c4ccccc4)cc3)c(C)nc2cc1OC | 98.4% (inactive)
28 | CN(C)CCNc1cc(-c2ccccc2)nc2ccccc12 | -33.3% (active)
29 | Cc1cc(C)c2c(c1)N1OC(C2)C[C@H]1/C=C/c1ccccc1 (stereo not given in full) | 92.4% (inactive)
30 | Cc1cccc2c(N)c3ccccc3nc12 | -60.5% (active)
31 | CCOC(=O)c1c(NC(=O)c2ccccc2)sc2c3c(ccc12)OCN(C)C3 | -73.7% (active)
32 | O=S(=O)(Cc1ccccc1)c1ccccc1 | 102% (inactive)
33 | O=C1/C=C/[C@@H](O)[C@@H]2C[C@@H](O)C[C@H]2/C=C/CCC[C@@H](C(F)(F)F)O1 | -40.7% (active)
34 | S=C(Nc1ccccc1)N1CCCCC1 | 90.3% (inactive)
35 | Cc1cc(N(CCCNc2ccnc3cc(Cl)ccc23)Cc2ccccn2)nc(N2CCCC2)n1 | 88.3% (inactive)
36 | CO[C@H]1CC(c2ccc[nH]2)=N[C@]12O[C@@H](C)C[C@@H]1CCCCCCCc3ccc([nH]3)[C@H]12 | 1.37% (active)
37 | C=C1C(=O)O[C@H]2[C@H]1CC/C(COC(=O)NCc1ccc(Cn3c(=O)sn(CCCCl)c3=O)cc1)=C\CC[C@@]1(C)O[C@@H]21 | -52% (active)
38 | CC(C)NS(=O)(=O)c1cccc(-c2ccc3c(=O)n(CCCN)c4c(c3c2)C(=O)c2ccccc2-4)c1 | 111% (inactive)
39 | C=C1C(=O)O[C@H]2[C@H]1CC/C(COC(=O)NCc1c[nH]c3ccc(Cl)cc13)=C\CC[C@@]1(C)O[C@@H]21 | -70.9% (active)
40 | C/C(=C(/c1ccc(Cl)cc1)c1ccc(OCCN2CCCCCC2)cc1)c1ccccc1 | 72.5% (inactive)
